The other results are listed elsewhere or left out. Active and inactive are the calls of the source. Calls follow the shape of the full dose curve.
Potency is read from the fitted curve at half-maximal effect.

This test addresses DNA polymerase beta (Homo sapiens) (UniProt P06746). Put plainly: Inhibitors of DNA Polymerase Beta: Hit validation. The note with it: Pol beta primer extension/strand displacement, fluorescence kinetic. The source says:
The base excision repair system in human cells is a target for therapeutic modulation of the response to irradiation treatment and DNA-damaging drugs. A key enzyme in this system is the bi-functional DNA polymerase known as DNA polymerase Beta (Pol Beta). The following is a homogeneous kinetic assay to study the primer extension and strand-displacement reaction catalyzed by pol beta.
A stepwise description of the 1536-well assay is shown in next Table. Three microliters of reagents (buffer in column 3 and 4 as negative control and 10 nM Pol beta in columns 1, 2, and 5-48) was dispensed into 1,536-well black solid-bottomed plate. Compounds (23 nL) were transferred via Kalypsys pin tool equipped with 1536-pin array (10 nL slotted pins, V&P Scientific, San Diego, CA). The plates were incubated for 15 min at room temperature, and 1 uL substrate (50 nM final concentration) were added to start the reaction and immediately read at 0 min read on Viewlux reader. The plate were further incubated for 10 min at room temperature, and then read on Viewlux again. Throughout the screen, reagent bottle and all liquid lines were chilled and made light-tight to minimize reagent degradation. All screening operations were performed on a fully integrated robotic system (Kalypsys, San Diego, CA) containing one RX-130 and two RX-90 anthropomorphic robotic arms (Staubli, Duncan, SC). Library plates were screened starting from the lowest and proceeding to the highest concentration, and a double-dipping step of the highest concentration was required to access higher concentrations of compounds. Vehicle-only plates, with DMSO being pin-transferred to the entire column 5-48 compound area, were inserted uniformly at the beginning and the end of each library in order to monitor for and record any shifts in the background, which can be affected by reagent dispensers or loss in enzyme activity overtime. Screening data were corrected, normalized, and concentration-effect relationships were derived by using publicly-available curve fitting algorithms developed in-house (http://ncgc.nih.gov/pub/openhts). A four parameter Hill equation was fitted to the concentration-response data by minimizing the residual error between the modeled and observed responses.
For the molecule `O=C(Nc1ccc(S(=O)(=O)Nc2nccs2)cc1)c1cc(-c2ccncc2)nc2ccccc12`, the Potency is 25.1 µM (active).

In the case of `Cc1c(CC(=O)N2CCN(C(=O)C3COc4ccccc4O3)CC2)c(=O)oc2c(O)c(O)ccc12` (configuration not stated), the Potency is 2.24 µM (active).

Consider `COc1ccc(Cc2nnc(NC(=O)Cc3cccs3)s2)cc1`, for which the Potency is 6.31 µM (active).

For `Cc1ccc2nc(-c3ccncc3)cc(C(=O)Nc3ccc(OC(F)F)cc3)c2c1`, the Potency was 35.5 µM (active).

For the molecule `Cc1c(CCC(=O)O)c(=O)oc2c(C)c(OCc3ccccc3Cl)ccc12`, the Potency is 12.6 µM (active).

Turning to `Cc1ccc(C(=O)Oc2coc(CSc3nnc(NC(=O)c4cccs4)s3)cc2=O)cc1C`, the Potency was 31.6 µM (active).

Regarding `COc1cc([C@H](Cc2ccccc2)NC(C)=O)oc(=O)c1`, the Potency is 28.2 µM (active).
